Measured values from PubChem BioAssay (NCI).
About 83,000 compounds went through this panel and 20% of them were active in at least one assay; those are over-represented in the sample as a whole.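 Activity criterion: percent growth below 10, measured after cells in 96-well plates were exposed to a single compound concentration for 48 hours.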 Unmarked numbers belong to inactive results. Activity calls are given as the source filed them.

How the values were obtained:
Test in all cases: NCI-60 one-dose screen, 48 h (100 = growth as untreated, 0 = no growth, -100 = all killed)
Details in all cases: 10 µM unless noted
[1] = system: DU-145 prostate
[2] = system: K-562 leukemia
[3] = system: MALME-3M melanoma
[4] = system: MDA-MB-231 breast
[5] = system: RXF 393 renal
[6] = system: SF-268 CNS
[7] = system: SF-295 CNS
[8] = system: SF-539 CNS
[9] = system: UACC-257 melanoma
[10] = system: M14 melanoma

SMILES	growth [1]	growth [2]	growth [3]	growth [4]	growth [5]	growth [6]	growth [7]	growth [8]	growth [9]	growth [10]
CN(C)C1CCN(Cc2ccc(NC(=O)c3cncc(C#Cc4cnc(N)c5ncccc45)c3)cc2C(F)(F)F)CC1	64.1%	1.29% (active)	-63.1% (active)	2.48% (active)	19.4%	81.3%	93.9%	59.6%	15.5%	-73.6% (active)
O=C(/C=C/c1ccc(Cl)cc1)c1cccc(Nc2nc(Nc3ccccc3)nc(Nc3ccccc3)n2)c1	121%	71.4%	95.6%	80.7%	-30.3% (active)	113%	62.2%	116%	103%	94.2%
CCOC(=O)c1cn2ncnc(Oc3ccc(NC(=O)NC4CCCCC4)c(Cl)c3)c2c1C	96%	82.6%	58%	58.2%	83.8%	84.9%	96.7%	51.2%	90%	83.9%
CCOP(=O)(OCC)c1nc(-c2ccccc2)oc1NCc1cccnc1	107%	102%	100%	108%	110%	104%	106%	96.2%	109%	111%
CCCCC[C@@H]1Cc2cc(O)c(C(=O)O)c3c2[C@H](C[C@]2(OC[C@@H](CC(=O)[C@@](C)(CC)C(=O)OC)[C@@H]2C)O3)O1	120%	117%	104%	100%	119%	108%	121%	100%	87.6%	119%
O=C(Nc1nc2ccc(F)cc2s1)c1cccnc1Nc1ccc(Cl)cc1	44.3%	5.7% (active)	3.74% (active)	50.7%	59.8%	37.2%	17.4%	50.3%	43%	53.8%
Nc1nc2c([nH]1)c1[nH]c3ccccc3c1c1[nH]c3ccccc3c21	50.2%	-41.6% (active)	-72.4% (active)	-38.7% (active)	-7.44% (active)	71.9%	42.8%	55.6%	103%	-68.9% (active)
N#Cc1cccc(-c2c(-c3ccc4ccccc4c3)oc3ccccc3c2=O)c1	77.1%	11.5%	48.7%	55.7%	81.7%	65.8%	34.2%	43.4%	58.2%	6.18% (active)
CN(CCn1sc(=O)n(Cc2ccccc2)c1=O)Cc1ccc2c(Cl)cc(Cl)c(O)c2n1	51.6%	13.7%	63.7%	46.4%	53.7%	46.1%	30.5%	47.1%	78.5%	49.4%
CCC(C)N(c1ccc(Cl)cc1)c1nc(-c2ccc(Br)cc2)cs1 (stereo not given)	108%	92.4%	97.5%	88.6%	121%	97.1%	105%	101%	103%	95.6%
COc1cc2c(c(OC)c1OC)-c1ccc(OC)c(=O)cc1[C@@H](NC(=O)CCl)CC2	-18% (active)	22.1%	91.8%	4.86% (active)	-12.6% (active)	23.2%	25.1%	4.53% (active)	60.1%	-47.2% (active)
O=C(/C=C/c1ccccc1)c1cccc(OCCCOc2cccc(C(=O)/C=C/c3ccccc3)c2)c1	100%	46.4%	107%	97.4%	94.9%	104%	94.2%	107%	96.4%	95%
Cc1ccc(S(=O)(=O)N2CCCC2CO)cc1 (stereo not given)	104%	114%	83.8%	100%	103%	101%	112%	94.4%	107%	95.1%
COc1ccc(/C(C)=C(/c2ccc(OCCCN(C)C)cc2)c2ccc(OC(=O)Cc3ccccc3)cc2)cc1	94.2%	11.9%	95%	59.7%	67.8%	76%	51.3%	76.1%	82.1%	-19.6% (active)
N#CCSc1nnc2n(Cc3ccccc3)c(=O)c3c4c(sc3n12)CCCC4	107%	70.5%	99.5%	98.8%	83%	98%	102%	104%	98.9%	109%
Cn1c(=O)c2[nH]c(N/N=C/c3ccccc3Br)nc2n(C)c1=O	104%	87.9%	107%	97.8%	121%	104%	92.2%	113%	117%	99.9%
COC(=O)c1c2c(c[n+]([O-])c1C)C(=O)C(NCc1ccccc1)=CC2=O	-87.1% (active)	1.41% (active)	-93.4% (active)	-3.95% (active)	-26% (active)	-13.9% (active)	-45.3% (active)	-71.7% (active)	-81.5% (active)	-77.8% (active)
CC(C)(C)[Si](C)(C)O[C@H]1C(=O)C=CN2CC=C[C@@H]12	108% [100 µM]	105% [100 µM]	106% [100 µM]	105% [100 µM]	109% [100 µM]	101% [100 µM]	94.1% [100 µM]	99.4% [100 µM]	93.6% [100 µM]	108% [100 µM]
CC1(C)c2[nH]c3ccccc3c2C[C@]2(C)[C@H]3CC=C4[C@@H]5C[C@@](C)(C(N)=O)CC[C@]5(C)CC[C@@]4(C)[C@]3(C)CC[C@@H]12	74%	29.9%	68%	65.8%	77.4%	73.2%	53.6%	80.9%	52.5%	54.6%
COc1ccc(C2=Nc3c/c(=C\c4c(O)[nH]c5ccc(Cl)cc45)ccc3=N2)cc1	73.2%	19.4%	40.8%	42.7%	-27.2% (active)	53.4%	29.6%	59.9%	54%	27.6%
O=c1oc2ccc([N+](=O)[O-])cc2cc1Br	109%	102%	107%	109%	108%	103%	98.8%	82.2%	104%	104%
COc1ccc(CC(C#N)c2cc3ccccc3[nH]2)cc1 (stereo not given)	101%	80.5%	89.3%	82.3%	94.1%	90.7%	94.1%	97.5%	94.3%	84.2%
CO/N=C(/C)c1ccc(NC(=O)CSc2nnc(-c3ccncc3)n2-c2ccccc2)cc1	52%	91.6%	32.2%	42.7%	4.02% (active)	13.4%	33%	-31.2% (active)	50.6%	74.8%
C=CCc1c(O)c(C(=O)/C=C/c2ccc(Cl)cc2)c(OC)c2ccoc12	78.5%	47.2%	34.6%	49.4%	21.9%	53.8%	33.1%	50.7%	39.4%	58.3%
CCOC(=O)c1cnc2ccccc2c1Cl	98.3%	116%	126%	85.4%	127%	99.5%	107%	85.9%	109%	92.2%
